Reference: PubChem BioAssay (NCI)
This is part of a sample that, as a whole, favours compounds with a hit. Of some 79,000 tested, about 15% had one in any assay. Unmarked numbers belong to inactive results. No stated cut-off is given here; in the data, active means growth inhibition above about 70%; inactive means the rest.

Test: NCI Yeast Anticancer Drug Screen. Data for the rad50 strain (AID 155);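 further: 0% = growth of vehicle-only cultures of the same strain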
Conditions: S. cerevisiae rad50 strain growth inhibition; at 50.0 µM; active compounds read high
Method in brief: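 A DNA repair-deficient yeast mutant serves as the test organism; compound-induced growth inhibition is calculated against vehicle-treated cells.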

Compound	growth inhibition
O=c1cc(NCc2cccc([N+](=O)[O-])c2)[nH]c(=O)[nH]1	0.1%
CN(C)N=Nc1ccc(C(=O)N/N=C/c2ccccc2[N+](=O)[O-])cc1	-13.8%
COc1ccc(/C(C)=N/NC(N)=S)cc1OC	6.65%
CCCCCCCCCCCCCCCCCCCCCCCCCCCCCCCCCCCCSC(=N)N	8.25%
CCC1(C)C(=O)NC(=O)N1C(C)=O (stereo not given)	-5.1%
CCSC1OC(C(COC(C)=O)OC(C)=O)C(OC(C)=O)C1NC(=O)OCc1ccccc1 (stereo not given)	-0.05%
COC(=O)C1(C)CCCC2(C)c3cc(OC)ccc3C(=O)C(Cl)C12 (stereo not given)	7.8%
CCC1(CC)C(=O)N(C(=O)c2cc(OC)c(OC)c(OC)c2)N(C(=O)c2cc(OC)c(OC)c(OC)c2)C1=O	13.2%
C#CCOCC12C=CC(O1)C1C(=O)OCC12 (stereo not given)	-9.45%
N=C(N)c1ccncc1	-0.6%
Cc1ccc(S(=O)(=O)N2CCC[C@@H]2C(=O)O[C@@H]2CCC3CC=CC32)cc1 (stereo not given in full)	3.65%
O=C(CCBr)Nc1ccccc1	11.1%
O=C(/C=C\c1ccccc1)OCc1ccccc1CN1CCCCC1	15.7%
C(=Nc1ccc(SSc2ccc(N=Cc3ccc4c(c3)OCO4)cc2)cc1)c1ccc2c(c1)OCO2	18.8%
O=C(NCCN1CCCC1)NC1CCCCC1	-2.25%
N=c1nnc2ccc(Cl)cc2n1O	64.5%
Cc1cc(C)c(C#N)c(N)n1	-0.8%
CC(=O)CC(=O)NCC#N	27.9%
CS(=O)(=O)C(CCC(=O)c1cccs1)C(=O)c1ccccc1 (stereo not given)	-2.95%
O=C(Cn1ccc(=O)[nH]c1=O)Nc1ccc(C(=O)O)c(O)c1	0.45%

Compound	growth inhibition
O=C1c2ccccc2-c2nnc(-c3ccc(Cl)cc3)cc21	-29.1%
C#CC[N+](C)(CC#C)CC#C	9.85%
COC(=O)C1=CON2C3CC4CC(C3)CC(C4)C12C (stereo not given)	-2%
COc1ccc(C(=O)/C=C/c2ccc(OCCCCCCCCCCOc3ccc(/C=C/C(=O)c4ccc(OC)cc4)cc3)cc2)cc1	-14.2%
FC(F)(F)c1nc(Cl)c2cn[nH]c2n1	-8.7%
CCCC1C(C#N)(C#N)C(C#N)=C(N)C1(C)C(C)=O (stereo not given)	3.4%
CCn1cc2c(=O)n3ncn(-c4ccc(Br)cc4)c3nc2n1	-8.05%
COc1ccc2cc1Oc1ccc(cc1)CC1c3c(cc(OC)c4c3Oc3cc5c(cc3O4)CCNC5C2)CCN1C (stereo not given)	-15.9%
CCCCC/C(C)=C\CBr	-7.65%
CCCCOC(=O)C12CCCCC1O2 (stereo not given)	-29.1%
O=c1[nH]c(=O)n(C2CC(O)C(CO)O2)cc1/C=C/Br (stereo not given)	-17.9%
O=C(Nc1ccc(S(=O)(=O)/N=c2\ncccn2C(=O)C(C(F)(F)F)C(F)(F)F)cc1)C(C(F)(F)F)C(F)(F)F	-5%
c1ccc2c(-c3ccncc3)c3ccccc3cc2c1	20.8%
CCN(C(=O)CCl)c1ccccc1	15%
CN(C)NC(=O)CC#N	-18.4%
COC(=O)C1C(O)C(C)C(OC(C)=O)C(C)/C=C\C=C(C)C(=O)Nc2c(C)c(OC(C)=O)c3c(c2O)C(=O)C(C)=C2OCOC(=C23)C(C)=CC(C)(O)C(O)C(C)C1O (stereo not given)	3.25%
O=C1C(C2CCCCC2)=C2OCC3COC2(O3)c2ccccc21 (stereo not given)	-8.75%
O=C1Nc2ccccc2C1=Nc1cccc2ncccc12	3.35%
COc1ccc(Cl)[n+]([O-])n1	-20.3%
Cc1ccsc1S(N)(=O)=O	-21.1%
